Laboratory results published in PubChem BioAssay (NCI).
Compounds without any hit were thinned out: in the full panel of roughly 83,000, 20% have a hit.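 In brief: 96-well plates, 48 h treatment, single concentration, percent growth endpoint.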 A number with no mark means an inactive call. The source made the active and inactive calls. Rule for the calls: active = growth percent below 10; inactive = the rest.

Test system: MDA-MB-468 breast
Assay: NCI-60 one-dose screen, 48 h (100 = growth as untreated, 0 = no growth, -100 = all killed)
Details: 10 µM unless noted

| Structure (SMILES) | growth |
| --- | --- |
| C=C1C(=O)O[C@H]2[C@H]1CC/C(COC(=O)N[C@H](Cc1c[nH]c3ccccc13)C(=O)OC)=C\CC[C@@]1(C)O[C@@H]21 | 22.5% |
| COc1ccc(/C=N/NC(=O)COCC(=O)N/N=C/c2ccc(OC)cc2)cc1 | 100% |
| N/C(=N\c1nc2ccc([N+](=O)[O-])cc2s1)C(Cl)(Cl)Cl | 3.78% (active) |
| CC(=O)/C=C/c1cc2cc(Cl)ccc2[nH]c1=O | 82.9% |
| CN(C)C(=O)c1cc(-c2ccc3ncnc(NCc4ccccc4)c3c2)cnc1N | 71.9% |
| CCN1CCN(/C(=N\c2sc(-c3ccccc3)nc2-c2ccccc2)c2ccccc2)CC1 | 75.3% |
| O=C1/C=C/[C@@H](O)[C@@H]2C[C@@H](O)C[C@H]2/C=C/CCC[C@H](CCc2ccc3ncccc3c2)O1 | -5.95% (active) |
| CCOC(=O)c1c(-c2cc(OC)c(OC)c(OC)c2)csc1N | 50% |
| COc1cc(C2=NN(c3ccccc3)C(c3cccc(Nc4ccnc5cc(C(F)(F)F)ccc45)c3)C2)cc(OC)c1OC (stereo not given) | 92.2% |
| N=C(N)c1ccc(-c2ccc(-c3ccc(Cl)cc3Cl)o2)cc1 | -84.4% (active) |
| CN(C)c1ccc(N=Nc2cccc3ccccc23)cc1 | -26.6% (active) |
| Cc1cc(N(CCCNc2ccnc3cc(Cl)ccc23)Cc2ccccn2)nc(N2CCOCC2)n1 | 78.8% |
| CCOC(=O)C1C(=O)C=C(c2cc(OC)c(OC)c(OC)c2)CC1c1sc(N(C)Cc2ccccc2)nc1Cl (stereo not given) | 71.2% |
| COC1/C=C/OC2(C)Oc3c(C)c(O)c4c(O)c(c(/C=N/Nc5ccc([N+](=O)[O-])cc5[N+](=O)[O-])c(O)c4c3C2=O)NC(=O)C(C)=C/C=C/C(C)C(O)C(C)C(O)C(C)C(OC(C)=O)C1C (stereo not given) | -54.5% (active) |
| CCc1ccccc1-n1[nH]c(C)c(C=N)c1=O | 90.3% |
| CS(=O)(=O)c1ccc(C(=O)N/N=C/c2cccc3ccccc23)cc1 | 74.2% |
| N#Cc1cnc2ccc(-c3cnc4[nH]ncc4c3)cc2c1N1CCc2cc(F)c(Cl)cc21 | -19.8% (active) |
| COc1ccc(NC(=S)Nc2ccccn2)cc1 | 104% |
| CN(C)c1ccc(N)c2ccccc12 | 57.8% |
| O[C@H]1[C@H]2c3cc4c(cc3CN3CCC(=C[C@@H]1O)[C@H]23)OCO4 | 20.7% |

| Structure (SMILES) | growth |
| --- | --- |
| C[C@@H]1COC(Nc2ccc3ncnc(Nc4ccc(OCc5nccs5)c(Cl)c4)c3c2)=N1 | -16.4% (active) |
| Cc1ccc(-c2cc(-c3cccnc3)[nH]c(=O)c2C#N)cc1 | 106% |
| CCS(=O)(=O)c1ncnc2nc[nH]c12 | 105% |
| O=[N+]([O-])c1cc2c(ccc3occc32)o1 | -8.85% (active) |
| Cc1ccc(/C=C(\C#N)c2cc3ccccc3[nH]2)cc1 | 43.2% |
| N/C(=N\c1nc2ccccc2s1)NC(=O)Nc1ccccc1 | 31.4% |
| COc1cccc(-c2nnc(COc3ccc(-c4nc5ccccc5[nH]4)cc3OC)o2)c1 | 84.6% |
| O=C1c2ccc3c4c(ccc(c24)C(=O)N1CCCCO)C(=O)N(CCCCO)C3=O | -29.2% (active) |
| O=C(O)c1cn(C2CC2)c2cc(N3CCN(C(=O)C[n+]4cccc5ccccc54)CC3)c(F)cc2c1=O | 71.4% |
| COc1ccc(-c2cc(C(=O)Nc3ccc(Br)cc3)nc3[nH]c(=O)sc23)cc1 | 33.2% |
| N#CC1c2ccccc2C=CN1C(=O)CCCl (stereo not given) | 24.2% |
| COc1ccc(CN2c3ccccc3Sc3ccccc32)c(F)c1 | 2.44% (active) |
| C#C[C@@]1(O)[C@@H](CO)O[C@@H](n2cc(I)c3c(N)ncnc32)[C@@H]1O | -37.7% (active) |
| CC(C)(C)n1cc(-c2ccnc(NCCCNS(=O)(=O)c3ccc(F)cc3)c2)c(-c2cccc(O)c2)n1 | 24.3% |
| CS(=O)(=O)c1ccc(C(=O)N2N=C(c3ccccc3)CC2c2ccc3c(c2)OCO3)cc1 (stereo not given) | 90.1% |
| CCOc1cc2c(cc1OCC)C(c1cc(C)c(O)c(C)c1)NCC2 (stereo not given) | 102% |
| Nc1c(C(=O)Nc2cccc3c2OCCO3)sc2nc3c(cc12)C(=O)CCC3 | 18.7% |
| O=C(CSC(=S)n1cnnc1)NC(=O)c1ccccc1 | 119% |
| CCN(CC)C(=S)SC(SC(=S)N(CC)CC)C(=O)c1nnn(-c2ccc([N+](=O)[O-])cc2)c1C | 102% |
| Nc1cc(C(=O)N/N=C\c2ccc(OC(F)F)c(OC3CCCC3)c2)nn1CC(O)c1ccccc1 (stereo not given) | 106% |
